Screening data as filed in PubChem.
Sampled rows, rich in hits. Any-hit rate of the full collection: about 3%.
SKKanGAS inh: inhibitors of SKKanGAS S. pyogenes growth in kanamycin (SK-promoter or general growth effect); BacTiter-Glo, 6 h; inhibition, % at 7.5 µM; 300,000 tested, 1.3% active;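 active = mean replicate score, as percent of positive control median, at least 50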;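 also: strain carries kanamycin resistance gene driven by streptokinase promoter and grows in 40 µg/ml kanamycin; loss of luminescence reflects streptokinase promoter inhibition or plain growth inhibition; 0% = median of DMSO wells and 100% = positive control at its reference dose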
CSC inhib: cancer stem cell inhibition; cancer stem cell-like cells viability, luminescence; AID 2717; 300,000 tested, 1.1% active; inhibition, % at 7.5 µM; in the data active = inhibition above about 75%; tested in HMLE shEcad cells
IEC-6 tox: counter-screen for KLF5 inhibitors: cytotoxicity in IEC-6 cells; inhibition, % at 5 µM; AID 1825; 290,000 tested, 0.78% active; IEC-6 cytotoxicity, luminescence viability; in the data active = inhibition above about 22%;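 also: 0% = plate median of test compound wells and 100% = cytotoxic reference compound wells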
aSyn UTR inh: 5' untranslated region of α-synuclein, MLPCN primary screen. alpha-synuclein 5'UTR reporter, inhibitor activity. inhibition, % (tested at 7.5 µM). 300,000 tested, 0.82% active; in the data active = inhibition above about 60%;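 also: H4 neuroglioblastoma cells stably carrying SNCA 5'UTR luciferase fusion; 0% = DMSO wells and 100% = positive control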
KLF5 inh: suppresses KLF5 promoter-driven expression. 290,000 tested, 0.23% active. inhibition, % at 5 µM. AID 1700. DLD-1 KLF5 promoter-luciferase reporter, luminescence;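 active = inhibition above a per-plate limit of that plate's mean compound inhibition plus 3 SD, cut at about 60% in these data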;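 also: 0% = DMSO wells and 100% = LY294002 at 200 µM; higher means less KLF5 promoter-driven luciferase light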
Numbers without * were called inactive; ? = inconclusive; . = no result given.

SMILES | SKKanGAS inh | CSC inhib | IEC-6 tox | aSyn UTR inh | KLF5 inh
CC1=CC(C)(C)N(S(=O)(=O)c2ccc(C)cc2)c2ccccc21 | 2 | . | 5 | 41 | 9
Cc1noc(C)c1CN1C(=O)c2ccccc2C1=O | -15 | 8 | -2 | -12 | -16
C/C(CC(=O)NC1CCCC1)=N\NC(=O)Cc1csc(N)n1 | -8 | -4 | 7 | 6 | 11
COc1ccc(N2CCN(C(=O)CCc3nnc4ccc(N5CCCC5)nn34)CC2)cc1 | 11 | 8 | -1 | 6 | -12
Cc1cc(C(=O)CN2C(=O)C(=O)N(Cc3ccccc3)C2=O)c(C)n1Cc1ccccc1 | . | 97* | . | . | .
CNC[C@H](CC1CCCCC1)NC[C@H](CO)NCCc1cccc(C(F)(F)F)c1 | 33 | 132* | 13 | 17 | -25
CCNNC(=O)C(O)(Cc1ccccc1)Cc1ccccc1 | -2 | -4 | 3 | 4 | -14
COc1cc(/C=N/N=C2\CC3CCC2(C)C3(C)C)ccc1O (stereo not given) | 0 | -16 | -1 | -7 | -34
OCc1cn(-c2ccccc2)nc1-c1ccc(-c2nn(-c3ccccc3)cc2CO)cc1 | 10 | . | 3 | 25 | -38
CC(C)c1ccc(-c2nnn(CCC(=O)O)n2)cc1 | -6 | -9 | -1 | 118* | 33
Oc1ccccc1N=Nc1nc(-c2ccccc2)c(-c2ccccc2)[nH]1 | 114* | . | 0 | 107* | 50
Cc1ccccc1N1C(=O)c2ccccc2C1O (stereo not given) | -2 | -9 | 0 | -6 | -38
Cc1ccc(NC(=O)c2ccc([N+](=O)[O-])o2)cc1C | -3 | -14 | 45* | -51 | -33
COc1cc(SC)ccc1C(=O)Nc1ncc(C)s1 | -11 | -5 | 7 | 98* | 5
CN1CC(c2ccccc2)C2(SC(=S)N(Cc3ccco3)C2=O)C12C(=O)Nc1ccccc12 (stereo not given) | 13 | 104* | 6 | 4 | -10
Cc1ccc([N+](=O)[O-])c2cccnc12 | 0 | -10 | 1 | -7 | -25
CCN(C(=S)Nc1ccc(Oc2ccccc2)cc1)c1ccccc1 | 6 | . | -4 | -19 | -17
Cc1ccc(NS(=O)(=O)c2ccc(Cl)c(NC(=S)NC(=O)C3CCCCC3)c2)cc1Cl | 84* | 106* | 0 | 3 | -3
CC(NC(=O)c1ccc(S(=O)(=O)Nc2ccccc2Cl)cc1)c1ccncc1 (stereo not given) | . | -11 | . | . | .
O=C(Nc1ccc(C(F)(F)F)cc1)C1CCN(c2cnccn2)CC1 | -2 | 17 | -1 | -15 | -19
CCc1ccc(-c2nnn(CCC(=O)OC)n2)cc1 | -2 | -2 | 0 | 77* | -6
C=C[C@@]1(C)CC(=O)[C@]2(O)[C@@]3(C)[C@@H](O)CCC(C)(C)[C@@H]3[C@H](O)[C@H](OC(C)=O)[C@@]2(C)O1 | -3 | 7 | . | 72* | .
Cc1cccc(/C=C/C(=O)c2cc(Br)ccc(=O)c2O)c1 | 90* | 103* | 1 | 53 | -38
Oc1cccc(/C=N/N(Cc2ccccc2)c2ccccc2)c1 | ? | 87* | -2 | 26 | -35
O=C(N/N=C/c1ccccc1O)c1cccc(C(F)(F)F)c1 | 17 | 78* | 1 | 82* | -11
SMILES | SKKanGAS inh | CSC inhib | IEC-6 tox | aSyn UTR inh | KLF5 inh
CCN1CCN(C(=O)C(Cc2ccccc2)NC(=O)c2ccc(Cl)c(S(=O)(=O)N(C)C)c2)CC1 (stereo not given) | . | -16 | . | . | .
COc1ccc(-c2cc(C)no2)cc1S(=O)(=O)Nc1ccccc1 | 1 | 43 | 21 | -47 | -1
Cc1ccc(-c2nnc3c(C(F)(F)F)nc4ccccc4n23)cc1 | -3 | -6 | 1 | 71* | -33
CCC(C)c1ccc(C(C)NC(=S)NC2CCCCC2)cc1 (stereo not given) | 50* | 1 | 1 | 5 | 6
C=CCNC(=O)N1CCC(c2nc3ccccc3s2)CC1 | -5 | -9 | 8 | 8 | -1
Cc1ccc(CNc2nc(N)c([N+](=O)[O-])c(NCc3ccccc3)n2)cc1 | -4 | -6 | 3 | 34 | -30
C=CCn1cc(C(=O)N2CCN(C)CC2)c(=O)c2cc(S(=O)(=O)N(CC)CC)ccc21 | -3 | -2 | -5 | 3 | -8
O=C(CCc1c[nH]c2ccccc12)N[C@@H](Cc1c[nH]c2ccc(O)cc12)C(=O)O | 0 | -15 | -6 | -2 | -13
O=C(Nc1ccc(N2CCN(C(=O)c3ccc(Cl)cc3)CC2)cc1)c1ccc([N+](=O)[O-])o1 | -1 | . | -4 | 120* | -28
CCOc1ccc(/C=N/NC(=S)NC2CC3CC2C2C=CCC32)cc1 (stereo not given) | 64* | 32 | 4 | -2 | -27
CC(=O)/C(=C\N(C)C)Sc1ccc(Cl)cc1 | 1 | -4 | -2 | -8 | -4
COc1ccc(O)c(C2=Nc3ccccc3N=C(c3cccs3)C2)c1 | 60* | 51 | 0 | 6 | -14
CC1(C)CC(c2nc(-c3ccc(Br)cc3)cs2)CCS1 (stereo not given) | -8 | 12 | 4 | -9 | 14
COc1ccc(-c2csc(C3=C(O)CN(CCCN4CCCC4=O)C3=N)n2)cc1OC | 0 | -43 | -9 | -13 | -12
Cc1ccc(CNc2ccccc2C(=O)O)s1 | 1 | 5 | 3 | -14 | -21
COc1ccc(/C=N/Nc2cc(C)nc3ccc(Br)cc23)cc1 | -9 | 107* | 2 | 100* | -55
Cc1cc(C(=O)N/N=C/c2cc(N=Nc3ccccc3)ccc2O)n[nH]1 | 88* | 109* | 0 | 66* | 18
CN1CCN(c2c(F)cc3c(=O)c(C(=O)O)cn(CCF)c3c2F)CC1 | . | . | 6 | . | 12
CC(C)NC(=O)c1ccccc1NC(=O)/C=C/c1cccc([N+](=O)[O-])c1 | 13 | 96* | -1 | 63* | -16
CC(C)COC(=O)/C(C#N)=C/c1cn(Cc2ccccc2)c2ccccc12 | 2 | 7 | -8 | 80* | 2
CCOC(=O)N/N=C/c1cn(Cc2ccc(Cl)cc2)c2ccccc12 | 2 | 29 | -4 | 70* | -17
CCOC(=O)c1cc(CC)sc1NC(=O)c1ccc([N+](=O)[O-])c(N2CCOCC2)c1 | -5 | 32 | 0 | 4 | -19
Cc1ccc2nc3sc(C(=O)N4CCOCC4)c(N)c3cc2c1 | -22 | -10 | -5 | 100* | -32
Cc1nn(Cc2ccc(Cl)cc2Cl)c(C)c1NC(=O)NC12CC3CC(CC(C3)C1)C2 | 51* | 15 | -2 | 7 | -9
CCOC(=O)c1c(-c2ccc(C)o2)csc1NC(=O)COC(=O)c1ccc(NC(N)=O)cc1 | 68* | 1 | 3 | -5 | -8
CC(/C=C/c1ccc(N(C)C)cc1)=N\N=C1\NC(=O)CC(C(=O)Nc2ccccc2)S1 (stereo not given) | 75* | 0 | -4 | -73 | -40
CNC(=O)C1C(=S)NC(N)=C(C#N)C1c1ccccc1 (stereo not given) | 7 | 112* | 0 | 6 | -25
OCC[C@@H]1C[C@@H](O)[C@H](O)[C@@]2(Cc3ccccc3O2)O1 | -3 | -2 | 2 | 0 | -24
O=C(C1CCN(S(=O)(=O)c2ccc(Cl)cc2)CC1)N1CCC1 | -10 | -15 | . | 15 | .
